Experimental data published in PubChem BioAssay AID624296 (National Center for Advancing Translational Sciences (NCATS), 2012).
Among all 350,000 compounds or so, about 9,900 (2.8%) were called active. Inconclusive results (about 15%) are left out. The call rests on the fitted dose curve; in most records, active means well fitted activation curve with a large enough effect; inconclusive means small, poorly fitted or top-dose-only effect; inactive means no such curve, though single readings can be large or run the other way. Many of the other results were omitted from the sample, so actives are more common in it than they were.

Assay: A quantitative high throughput screen for small molecules that induce DNA re-replication in MCF 10a normal breast cells. Further: nearly all actives have a fitted effect of over 50% in size. On activity, positive = re-replication: % of control where 0% means no effect.
Settings: MCF 10A DNA re-replication, Hoechst nuclear intensity, 48 h; series mostly up to 46.1 µM; activity, positive = re-replication: at the top concentration
Potency means the concentration at half of the fitted maximal effect.

Row | Compound | activity, positive = re-replication | Potency
1 | Cc1csc(NC(=S)Nc2cccc(Cl)c2)n1 | – | 20.6 µM (active)
2 | Cc1ccccc1Nc1nc(N)nc(COC(=O)CCC(=O)c2ccc(F)cc2)n1 | -1.07% (inactive) | –
3 | COc1ccc(C2NCCCC2c2ccccc2)cc1 (configuration not stated) | 0.784% (inactive) | –
4 | COc1ccc(/C=N/NC(=O)Nc2ccc3nsnc3c2)c(OC)c1 | – | 13 µM (active)
5 | O=C(N/N=C/c1ccc([N+](=O)[O-])cc1)c1c[nH]c2ccccc12 | 14.1% (inactive) | –
6 | CCC(CO)Oc1cc(NC(=O)c2ccc(Cl)cc2)c2ncn(C(C)C)c2c1 (configuration not stated) | 0.301% (inactive) | –
7 | CCN(CC)S(=O)(=O)c1cc(C(=O)Nc2cc(S(=O)(=O)N3CCOCC3)ccc2N2CCCC2)ccc1F | -0.679% (inactive) | –
8 | CCc1ccc2c(c1)C(c1ccc([N+](=O)[O-])cc1)=NNC(c1ccccc1)=N2 | 1.73% (inactive) | –
9 | CN(C)S(=O)(=O)c1ccc(C(=O)NCC(C)(C)N2CCOCC2)cc1 | 1.18% (inactive) | –
10 | Cc1c(/C=N/N2C(=O)C3C4C=CC(C4)C3C2=O)c2ccccc2n1C (configuration not stated) | 15.9% (inactive) | –
11 | O=C(Nc1cccc2ncccc12)c1ccc(-c2ccc(Cl)cc2Cl)o1 | 15.5% (inactive) | –
12 | O=C(O)/C=C/c1ccc2c(c1)OCCO2 | 13.8% (inactive) | –
13 | O=C(Nc1ccncc1)c1cc(-c2ccccn2)nc2ccc(Br)cc12 | -3.49% (inactive) | –
14 | COc1cc(NS(=O)(=O)c2ccc(NC(=S)NC(=O)c3ccccc3)cc2)nc(OC)n1 | -1.53% (inactive) | –
15 | c1ccc(COc2ccccc2CNCc2cccnc2)cc1 | -1.98% (inactive) | –
16 | Cc1nc(SCC(=O)NC2CCCCC2C)c(C#N)c(C)c1C (configuration not stated) | 0.386% (inactive) | –
17 | CN=C(Nc1cccc(S(=O)(=O)N2CCOCC2)c1)c1ccccc1 | -0.997% (inactive) | –
18 | Cc1cc(C(=O)N/N=C/c2ccccc2[N+](=O)[O-])c(C)o1 | -4.32% (inactive) | –
19 | COc1ccc(NC(C)=O)cc1NC(=O)CN1CCN(C2c3ccccc3-c3ccccc32)CC1 | – | 20.6 µM (active)
20 | O=C1COc2c1ccc(O)c2O | -41.8% (inactive) | –
21 | CCC(CO)Oc1cc(NC(=O)c2cccc(F)c2)c2ncn(C(C)C)c2c1 (configuration not stated) | -20.7% (inactive) | –
22 | CC(=O)c1sc(NC(=O)CCN2C(=O)C3CC=CCC3C2=O)nc1-c1ccccc1 (configuration not stated) | -0.493% (inactive) | –
23 | Cc1cccc(NC(=O)c2nnn(-c3cccc(C(F)(F)F)c3)c2N)c1 | -4.01% (inactive) | –
24 | C=CCN1C2CCCC1CC(NC(=S)Nc1cccc(OC)c1)C2 (configuration not stated) | 26.8% (inactive) | –
25 | Cc1csc(=O)n1CCC(=O)OCC(=O)NNC(=O)c1ccc(Br)cc1 | -8.04% (inactive) | –
26 | CCOc1ccccc1N(CC(=O)Nc1ccccc1C(=O)OC)S(C)(=O)=O | -1.3% (inactive) | –

Row | Compound | activity, positive = re-replication | Potency
27 | Cc1c(CC(=O)NCCCCCC(=O)O)c(=O)oc2cc3occ(-c4ccccc4)c3cc12 | 5.09% (inactive) | –
28 | CN(C(=O)c1cccc(NC(=O)Cc2cccc(NC(=O)C3CCCN(C(=O)C4CC4)C3)c2)c1)C1CCC1 (configuration not stated) | -0.899% (inactive) | –
29 | COc1ccc(-c2cc(C(=O)n3cnc4ccccc43)c3ccccc3n2)cc1 | 10.2% (inactive) | –
30 | COCc1cc(C)nc2sc(C(=O)NC3CCCCC3)c(N)c12 | 27.3% (inactive) | –
31 | C[C@H](NC(=O)OC(C)(C)C)c1nnc(SCC(N)=O)o1 | 8.88% (inactive) | –
32 | Cc1ccc(S(=O)(=O)N(C)C)cc1NC(=O)CN1c2cccc3cccc(c23)S1(=O)=O | 2.38% (inactive) | –
33 | Cc1ccc(S(=O)(=O)N(C)c2ccc(OCC(=O)OCc3ccc(C#N)cc3)cc2)cc1 | -2.84% (inactive) | –
34 | O=S(=O)(NCC1CN(S(=O)(=O)c2ccc3c(c2)OCCO3)C1)c1c(F)cccc1F | -5.63% (inactive) | –
35 | CCOc1ccc2nc(N3CCCN(C(=O)Nc4ccccc4C)CC3)c(C#N)cc2c1 | – | 16.4 µM (active)
36 | Cc1ccc(C(=O)NCC(c2cccs2)N(C)C)cc1S(=O)(=O)N1CCOCC1 (configuration not stated) | 26.2% (inactive) | –
37 | O=C(Nc1nnc(-c2ccccc2)o1)c1cc(-c2cccs2)nc2ccccc12 | – | 2.06 µM (active)
38 | CCOc1cc(C(=O)N(Cc2ccccc2)c2ccc(C)cc2)ccc1OCC(=O)N1CCOCC1 | 2.29% (inactive) | –
39 | CC(=O)n1cc([C@@H]2C=C(C(=O)N3CCN(Cc4ccc5c(c4)OCO5)CC3)O[C@H](OCc3ccc(CO)cc3)C2)c2ccccc21 | – | 13 µM (active)
40 | O=c1nc(NO)ccn1C1CCCO1 (configuration not stated) | -1.94% (inactive) | –
41 | Cc1ccc(NC(=O)COC(=O)C2CC2)cc1S(=O)(=O)N1CCOCC1 | -4.67% (inactive) | –
42 | COC(=O)C1=C(C)NC(=S)NC1c1ccc(OCC(=O)N2CC(C)OC(C)C2)c(OC)c1 (configuration not stated) | -2.89% (inactive) | –
43 | C=CCn1c(=O)n(C)c2c(=O)n(C)c(=O)n(C)c21 | -42.5% (inactive) | –
44 | COc1ccc(-c2ccc3c(c2)[C@@H]2C[C@H](N(C)S(=O)(=O)c4ccccc4)[C@H]([C@H](C)O)C(=O)N2CC3)cc1 | -0.341% (inactive) | –
45 | CC(=O)c1c(OCC(=O)N(C)C2CCCCC2)ccc2c(C)cc(=O)oc12 | -5.05% (inactive) | –
46 | Cc1csc(=O)n1CC(=O)Nc1ccc(S(C)(=O)=O)cc1 | -17.5% (inactive) | –
47 | CC(C)=CCc1ccc(O)c(=O)cc1C(C)C | – | 20.6 µM (active)
48 | Cc1ccc(S(=O)(=O)Nc2ccc3c(c2)C(=O)N([C@H](C)CO)C[C@@H](C)[C@@H](CN(C)C(=O)Nc2cccc4ccccc24)O3)cc1 | 5.8% (inactive) | –
49 | CC1=Nn2c(nnc2-c2ccccc2)SC1 | -3.17% (inactive) | –
50 | Cc1ccc(NC(=O)N2CCC(c3nc4c(nnn4Cc4c(F)cccc4Cl)c(=O)[nH]3)CC2)cc1 | -3.7% (inactive) | –
51 | COc1ccc(OC)c(Nc2nc(-c3ccc(O)c(O)c3)cs2)c1 | – | 8.2 µM (active)
52 | Cc1cccc(NC(=O)c2sc3nc(N4CCOCC4)c4c(c3c2N)CCCC4)c1 | – | 2.91 µM (active)
